Sampled rows, rich in hits. Any-hit rate of the full collection: about 2.4%.
PLCg1 inh: PLC-gamma1 (human) inhibition, primary screen; P19174; purified PLC-gamma1, fluorogenic substrate, fluorescence; inhibition, % at 12.2 µM; actives 0.84% (n = 370,000); in the data active = inhibition above about 9.5%
PLCb3 inh: PLC-beta3 (human) inhibition, primary screen; actives 0.18% (n = 370,000); Q01970; inhibition, % at 12.2 µM; Purified PLC-beta3, fluorogenic substrate, fluorescence; AID 720704; in the data active = inhibition above about 11%;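 also: 0% = median of compound wells on plate and 100% = full blocker control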
MBD2 inh: MBD2-methylated oligo binding inhibition; TR-FRET, MBD2 binding to methylated oligonucleotide; Q9UBB5; inhibition, % at 4.4 µM; actives 0.31% (n = 370,000); in the data active = inhibition above about 13%
Target sequence (Q9UBB5 whole entry, looked up): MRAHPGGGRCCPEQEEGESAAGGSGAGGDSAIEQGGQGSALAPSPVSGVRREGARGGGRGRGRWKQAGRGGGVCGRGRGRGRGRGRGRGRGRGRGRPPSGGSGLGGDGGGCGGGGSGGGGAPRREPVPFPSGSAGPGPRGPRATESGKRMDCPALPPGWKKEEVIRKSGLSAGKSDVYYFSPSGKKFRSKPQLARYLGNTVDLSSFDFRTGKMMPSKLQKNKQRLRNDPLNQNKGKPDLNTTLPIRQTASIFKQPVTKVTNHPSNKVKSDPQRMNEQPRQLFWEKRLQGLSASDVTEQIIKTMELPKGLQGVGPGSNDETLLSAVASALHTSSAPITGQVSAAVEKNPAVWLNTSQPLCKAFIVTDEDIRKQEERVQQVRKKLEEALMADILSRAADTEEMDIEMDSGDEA
LEDGF integ inh: blocks HIV-1 LEDGF/p75-dependent DNA integration | actives 0.64% (n = 370,000) | inhibition, % at 3.7 µM | TR-FRET IN-LEDGF/p75 DNA integration, Eu/Cy5;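 active = inhibition above the screen-wide mean plus 3 SD, cut at about 13% in these data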;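 also: signal is the Cy5 over europium emission ratio at 671 and 618 nm; 0% = plate median of compound wells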
UHRF1 binding: UHRF1 methyl-DNA binding inhibition; inhibition, % at 4.4 µM; UHRF1 binding to methylated oligo, TR-FRET; AID 687016; actives 0.75% (n = 370,000); Q96T88; in the data active = inhibition above about 21%;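 also: UHRF1 SRA domain binding a hemimethylated CpG hairpin DNA probe; 0% = median of test compound wells and 100% = reference inhibitor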
* marks the source's active call; other numbers are inactive results.

SMILES | PLCg1 inh | PLCb3 inh | MBD2 inh | LEDGF integ inh | UHRF1 binding
Cc1cccc(CSc2nc3c(c(=O)[nH]2)CCC3)c1 | -1.7 | -1.6 | -1.0 | -0.7 | -2.4
Cc1cc(C)c2c3c(sc2n1)C(=O)N(c1ccccc1C)CC(=O)N3 | 3.6 | 3.2 | 9.3 | -1.9 | 3.1
COc1cccc(S(=O)(=O)N(C)C[C@H]2OCc3cnnn3CCCC(=O)N([C@@H](C)CO)C[C@H]2C)c1 | 1.4 | 2.9 | 9.7 | -0.6 | 22.0*
CCCCCCCC(=O)Nc1cc(C(=O)NCCC)ccc1N1CCC2(CC1)CC(c1ccccc1)=NO2 | 2.6 | 0.8 | 11.9 | 6.5 | 21.1*
CNC(C#Cc1ccccc1)c1ccccc1C(F)(F)F (stereo not drawn) | 0.2 | 3.6 | 10.9 | -1.3 | -0.3
Cc1ccc(S(=O)(=O)n2ccc(-c3c(-c4ccc(Cl)cc4)noc3C)n2)cc1 | 1.1 | 2.0 | 1.9 | 3.4 | -1.5
Cc1cc(C)cc(-n2nnc(C(=O)NCc3ccccc3)c2N)c1 | 2.2 | 4.7 | -3.2 | -0.3 | -1.2
CCOC(=O)[C@]12CCCC3=C1N(CCC3)C(=O)[C@@H](CC(=O)NCc1ccc(C)o1)C2 | 2.4 | 2.5 | 1.1 | 1.6 | -3.6
COC(=O)c1ccc2nc(-c3cccc(Cl)c3)c(CC3CCCCC3)n2c1 | -5.1 | -13.0 | 5.1 | 4.7 | 21.7*
CC1=NNC(=O)/C1=C\c1cn(-c2ccccc2)nc1-c1ccccc1 | 10.0* | 2.9 | -6.7 | 5.6 | -3.0
CCCCN1C(=O)/C(=C2\SC(N3CCCCC3)=NC2=O)c2ccccc21 | 2.9 | 4.1 | 0.5 | 1.9 | -0.3
C#CCCCN([C@H](C(=O)OC)C(C)C)S(=O)(=O)c1ccc(F)cc1Br | 1.2 | 4.4 | -8.2 | 2.5 | 0.3
C#CCNC(=O)C[C@H]1C[C@@]2(C(=O)OC)C(=C[C@H](C(C)C)O[C@@H]2C2CC2)N(CCC2=CCCCC2)C1=O | 1.2 | 1.1 | -2.6 | -3.6 | 0.1
C#CCNC(=O)C[C@H]1C(=O)N(CCc2ccc(Cl)cc2)C2=CCCC[C@@]21C(=O)OCC | -0.3 | 0.1 | 2.2 | -3.3 | -0.8
COc1ccc(Br)c(C=O)c1OS(=O)(=O)c1ccc(C)cc1 | 2.7 | -0.6 | -1.1 | 16.4* | -2.3
CCNC(=S)N/N=C(\C)c1cccc(C(F)(F)F)c1 | 3.1 | -2.9 | -5.9 | 5.4 | 36.2*
CCCN(C)C[C@H]1OCc2cnnn2CCCC(=O)N([C@H](C)CO)C[C@@H]1C | -1.5 | 2.2 | 12.8 | 3.0 | 23.2*
O=C(CNC(=O)Cn1cnc2sc3c(c2c1=O)CCCC3)NCc1ccccn1 | 3.9 | 2.6 | -2.7 | 0.7 | 1.0
CC1CCN(S(=O)(=O)c2ccc3c(c2)c(=O)c(C(=O)N2CCCCC2)cn3C)CC1 | 3.1 | 5.0 | -2.4 | -3.1 | 73.3*
CSC(=NCc1ccc(F)cc1)NS(=O)(=O)c1cccs1 | -1.9 | -0.5 | -2.8 | 1.0 | 41.3*
COC(=O)c1ccc(N2CCOCC2)c(NC(=O)Nc2cccc(OC)c2)c1 | -0.8 | -0.1 | -4.1 | -4.6 | 23.9*
CCCC1CCC2(CCCN2CCOC(=O)Nc2ccc(Br)cc2)CC1 (stereo not drawn) | 0.6 | -4.5 | 4.6 | -0.8 | 2.6
CN(CCO)c1cccc2c1S(=O)(=O)N(Cc1cn(Cc3ccccc3C(F)(F)F)nn1)Cc1ccccc1O2 | 0.5 | -11.0 | -2.3 | 0.4 | 2.0
CCCCCCCCN1C(=O)N2Cc3ccccc3C2CS1(=O)=O (stereo not drawn) | -1.6 | -0.3 | 2.3 | -0.8 | -0.7
C=CCNC(=S)NNC(=O)c1csc(CC)c1 | 2.6 | 6.2 | -2.2 | -4.5 | 0.4
SMILES | PLCg1 inh | PLCb3 inh | MBD2 inh | LEDGF integ inh | UHRF1 binding
CC(=O)Oc1cc(C(=O)OCC(=O)NC23CC4CC(CC(C4)C2)C3)cc(OC(C)=O)c1OC(C)=O | -0.7 | -6.7 | 8.2 | 43.6* | 14.6
Cc1ccc(C=Nn2c(-c3n[nH]c4c3CCC4)n[nH]c2=S)o1 | -2.4 | -2.7 | 2.2 | -3.9 | -0.4
Cc1ccc(N2CC(=O)Nc3c(sc4nc(C)cc(C)c34)C2=O)cc1 | 3.1 | -4.1 | 5.6 | 3.0 | 25.2*
C[C@@H]1CCCCCCCCC(=O)OCCN(C(=O)OC(C)(C)C)[C@H](C)CCCCCCCCC(=O)OCCN1C(=O)OC(C)(C)C | 6.8 | 12.9* | 2.6 | -1.4 | 4.1
Oc1ccc(Br)cc1C=Nc1ccc(Cl)cc1 | 0.1 | 3.2 | -5.1 | 3.2 | -3.1
Cc1ccsc1C=Nn1c(-c2n[nH]c3c2CCC3)n[nH]c1=S | -0.1 | 1.0 | 6.5 | 1.7 | -0.5
COc1cccc(CN(Cc2cccnc2)S(=O)(=O)c2ccc(-n3cnnn3)c(C)c2)c1 | 6.0 | 3.6 | 4.4 | 3.1 | 20.9*
CC1(Cc2ccccc2OC(F)(F)F)C(=O)Nc2ccc(OC(F)(F)F)cc21 (stereo not drawn) | -2.3 | -2.5 | 9.0 | -3.3 | 1.6
COc1ccccc1CNC(=O)C1(C)Oc2cccnc2NC1=O (stereo not drawn) | 5.0 | -2.5 | 2.3 | 4.9 | -1.0
COC(=O)c1ccc(CN2C(=O)c3ccccc3C2=O)cc1 | 1.5 | 0.3 | -1.5 | -1.9 | -0.2
CCOC(=O)c1nc2cc3n(c(C)c-2c1C)C(C)C(C)=C3C (stereo not drawn) | -145.4 | -164.3 | 1.8 | 2.6 | 23.0*
N#Cc1ccc(/C=C2\CC3(OC(=O)c4ccc(Cl)cc4)CCCN2C3)cc1 (stereo not drawn) | -1.5 | -0.3 | -7.1 | 0.6 | -3.2
COC(=O)c1ccc2nc(-c3cccc(Cl)c3)c(Cc3ccccc3C(F)(F)F)n2c1 | 0.5 | -7.4 | 12.6 | 0.0 | 22.1*
COc1ccc(CNCC(O)(c2ccc(F)cc2)c2ccc(F)cc2)cc1 | 3.1 | 0.8 | 0.2 | -2.1 | 2.6
Cc1ccc(N=Cc2ccc(O)cc2O)cc1F | -58.5 | -76.8 | -8.8 | 37.3* | -2.1
C=CCn1c(SCC(=O)N2N=C(c3ccco3)CC2c2ccco2)nnc1-c1ccncc1 (stereo not drawn) | 0.8 | 3.0 | 0.4 | -2.5 | -1.8
COC(=O)[C@]12C[C@H](CC(=O)N3CCN(C(=O)C4CC4)CC3)C(=O)N(CCc3ccc(OC)c(OC)c3)C1=C[C@H](C(C)(C)C)O[C@@H]2C | -0.2 | -0.6 | -6.6 | 1.8 | -2.6
Cc1ccc2ccccc2[n+]1CCCS(=O)(=O)[O-] | -2.2 | -3.6 | 0.2 | 0.8 | 35.6*
COc1cc(S(=O)(=O)N(Cc2cccnc2)Cc2ccco2)ccc1-n1cnnn1 | -1.6 | -8.6 | 11.5 | 8.8 | 21.2*
CCOC(=O)CC[C@@H]1CC[C@]2(CCCN(C(=O)c3ccccc3)C2)O1 | -1.7 | -0.2 | -2.9 | -2.8 | -2.7
CN1CCN(c2ccc([N+](=O)[O-])c(-n3nc(-c4ccccc4)c4ccccc4c3=O)c2)CC1 | 9.6* | 9.1 | -4.2 | 4.5 | 6.0
Cc1ccc(C2=N/C(=C\c3coc4ccccc4c3=O)C(=O)O2)cc1 | -11.2 | -24.5 | -2.2 | 40.0* | 3.6
COC1(OC)C(/C=C/c2ccc(C)cc2)C(C#N)(C#N)C1(OC)OC (stereo not drawn) | -4.9 | -4.3 | 8.5 | 0.6 | 21.1*
CCCCn1nnnc1C(CC)N1CCN(C/C=C/c2ccccc2)CC1 (stereo not drawn) | -1.4 | -4.6 | 9.6 | 3.0 | 21.8*
O=C(c1ccc([N+](=O)[O-])cc1)N1CCN(Cc2ccccc2)CC1 | -0.5 | 3.7 | -5.3 | 1.3 | -0.7
